# miR-122 sensor: miR-122 inhibition in Huh7 cells; Huh7 miR-122 Renilla luciferase sensor, 48 h; neutral wells = 0, positive control = 100; activation (reporter increase), % at 12.5 µM; 0.3% of 340,000 active; AID 602342;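 active = mean replicate activation score at least 90 and every replicate individually at or above 90; inconclusive = only one of the two criteria met; inactive = neither criterion met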;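 also: higher luciferase means less miR-122 activity so hits act as miR-122 inhibitors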
# PAX8 reporter: PAX8 transcriptional activity inhibition; RMG-I TPO-luciferase reporter, SteadyGlo, 24 h; inhibition, % at 12.6 µM; 1.2% of 360,000 active;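 active = mean replicate inhibition at least 60% with every replicate also reaching 60%; inconclusive = only one of the two criteria is met; inactive = mean below 60% and not all replicates reaching 60%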;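 also: luciferase light reporting Pax8 driven TPO promoter activity; plate controls were median of neutral control wells for no effect and mitoxantrone controls for full effect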
# EWS-Fli inh: blocks EWS/Fli oncoprotein-driven transcription | A673 NR0B1-luciferase reporter, viability-normalised | inhibition, % at 12.6 µM | 0.67% of 350,000 active | AID 651661;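 active = mean inhibition of at least 50% after viability correction, with every replicate also passing that limit; inconclusive = mean reaches 50% but only one of two replicates passes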;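 also: firefly luciferase signal divided by Alamar Blue viability fluorescence both relative to DMSO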
# C2C12 statin: protects C2C12 myotubes from simvastatin toxicity; ATP luminescence, 48 h; scaled: DMSO 0, geranylgeraniol control 100; 0.78% of 330,000 active; AID 602340; rescue of ATP level, % at 7.49 µM;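 active = mean ATP rescue above about 67%, or every replicate alone reaching that limit, limit read from the data, passing the limit was not always enough; inconclusive = no clear call, values can overlap the other calls; inactive = mean under the limit and some replicate under it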;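 also: myotubes were challenged with 10 µM simvastatin during compound exposure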
# HIV Env fusion: inhibitors of HIV Env-mediated cell fusion | inhibition, % at 12.3 µM | HeLa-JRFL Env/CEM21 cell fusion, luciferase | 1.1% of 360,000 active;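 active = mean replicate inhibition score of at least 50 and every replicate individually at or above 50; inconclusive = only one of the two criteria met; inactive = mean below 50 and not all replicates reaching 50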;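 also: 0% = plate neutral controls and 100% = maraviroc near 300 nM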
# INS-1E GSIS act: GLuc luminescence reporter in INS-1E cells, primary screen for activators of glucose-dependent secretion of insulin; 0.61% of 370,000 active; INS-1E GLuc reporter insulin secretion, 2-3 h; activation, % at 16.6 µM; AID 743287;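 active = lowest replicate activation of at least 40%, so every replicate reaches that level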;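 also: 0% = median of neutral control wells and 100% = median of IBMX positive control wells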
# * hit, by the source's call; u = inconclusive; x = no result given; [ ] = another dose, or the depositor's remark. Only some compounds are listed: those with a hit (about 3.1% of all), similar ones and a draw of the others.
SMILES,miR-122 sensor,PAX8 reporter,EWS-Fli inh,C2C12 statin,HIV Env fusion,INS-1E GSIS act
C[C@@H]1CN([C@@H](C)CO)C(=O)c2cc(NS(=O)(=O)c3cn(C)cn3)ccc2O[C@H]1CN(C)S(=O)(=O)c1ccc(Cl)cc1,6[16.7 µM],4,-4,-4,-6[16.7 µM],8
CCS(=O)(=O)Nc1ccc2c(c1)OC[C@H](C)NC[C@@H](C)[C@@H](OC)CN(C)C2=O,-7[16.7 µM],12,-3,9,-13[16.7 µM],3
O=C(NCc1ccc(Cl)cc1)C(=O)NCC(c1cccnc1)N1CCN(c2ccc(F)cc2)CC1 (configuration not stated),x,22,5,x,62*,-20
CSc1ccc(CN(C)C(=O)c2cccc(S(=O)(=O)N3CCN(Cc4ccccc4)CC3)c2)cc1,x,21,28,-23,69*,-45
C[C@@H]1CN([C@@H](C)CO)C(=O)Cc2cc(NC(=O)C3CCCCC3)ccc2O[C@H]1CN(C)Cc1ccc2c(c1)OCO2,-7[16.7 µM],x,26,6,-33[16.7 µM],-5
C[C@H](CO)N1C[C@H](C)[C@@H](CN(C)Cc2ccc(C(F)(F)F)cc2)Oc2ccc(NC(=O)Cc3ccccc3)cc2CC1=O,3[16.7 µM],52,x,116*,8[16.7 µM],-33
COc1ccc(CCNS(=O)(=O)c2ccc(N3CCCC3=O)cc2)cc1,17,x,x,-5,x,-8
Cc1ccc(C(=O)Oc2ccc(-c3nccc(-c4ccccn4)n3)cc2)cc1,-6,x,x,1,x,56*
COCCNC(=O)[C@@]1(Cc2ccccc2)C=C[C@@H](C)N1C(C)=O,-1,-37,-34,121*,-21,9
CCN(CC)S(=O)(=O)N1CCC(C(=O)NCCN2CCOCC2)CC1,-2,x,x,107*,3,-6
Nc1cc2ccncc2c2ccccc12,-8,-45,38,23,62*,-10
Cc1ccc(S(=O)(=O)N[C@@H]2CC[C@H](CCNC(=O)c3ccccc3F)O[C@@H]2CO)cc1,1[16.7 µM],13,-5,2,-11[16.7 µM],1
CC(C)N(C(=O)[C@H]1C[C@H](CC(=O)NCCCN(C)C)C(=O)N2CCc3c([nH]c4ccc(Cl)cc34)[C@]12C)C(C)C,-7,22,5,-15,-21,14
O=C(CS(=O)(=O)c1cn(CC(=O)N2CCOCC2)c2ccccc12)Nc1ccccc1,x,18,2,x,-70,40*
CN(C)C(=O)c1ccc(-c2ccc(C3[C@H]4CNC[C@@H]3N4C(=O)NC3CCCC3)cc2)cc1 (some centres not stated),x,x,x,x,x,-2
COc1ccc(NC(=O)Nc2ccc3c(c2)C(=O)N([C@H](C)CO)C[C@H](C)[C@H](CN(C)CC2CCCCC2)OCCCC[C@@H](C)O3)cc1,8[16.7 µM],-8,1,-27,4[16.7 µM],-7
O=C(C(=O)N(Cc1ccccc1)Cc1ccccc1)c1c(-c2ccccc2)[nH]c2ccccc12,100*,88*,5,-7,x,2
CCCCCc1c(-c2ccccc2F)ncn1CCc1ccccc1OC,x,22,24,x,46,20
Cc1cccc(S(=O)(=O)N2[C@@H]3CNC[C@H]2C3c2ccc(-c3cncnc3)cc2)c1 (some centres not stated),x,x,0,x,x,19
C=C1C(=O)c2sccc2C(c2ccc(OC)c(OC)c2)C1COC(C)=O (configuration not stated),x,115*,77*,x,-51,115*
COc1cccc(NC(=O)N(C)C[C@H]2Oc3cc(-c4ccccc4OC)ccc3S(=O)(=O)N([C@@H](C)CO)C[C@H]2C)c1,14[16.7 µM],30,6,-10,-103[16.7 µM],-24

# Screening results: PubChem, Broad Institute
